Source: PubChem BioAssay (several laboratories)
The list is not random: actives were taken first. Their share in the collection is about 2.4%.
HSF-1 act – HSF-1 activators, primary screen, NIH3T3-HGL cells, MG132 stress, luminescence, single point; NIH3T3-HGL HSF-1 luciferase reporter, 8 h; 100% = twice DMSO control signal; activation, % at 9 µM; actives 1.7% (n = 300,000); AID 504408, 2011;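 active means mean replicate activation of at least 50% with a set share of replicates each reaching 50%; inconclusive means only one of those two conditions met; inactive means mean below 50% and too few replicates reaching it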
TLR4-MyD88 BLA – inhibitors of TLR4-MyD88 association in cells, primary screen, cell-based, HeLa CL3-4, BLA complementation, FRET ratio; Toll-like receptor 4 (Homo sapiens) + Myeloid differentiation primary response protein …; HeLa CL3-4 TLR4/MyD88 BLA complementation; inhibition, % at 8.4 µM; actives 0.18% (n = 200,000); AID 861, 2007; in the data active means inhibition above about 25%
TLR9-MyD88 block – inhibitors of TLR9-MyD88 association in cells, primary screen, cell-based, CHO, BLA complementation, fluorescence. Toll-like receptor 9 (Homo sapiens) + Myeloid differentiation primary response protein …. CCF4 FRET ratio. inhibition, % at 4.98 µM. actives 0.21% (n = 340,000);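 active means inhibition above the mean over all tested compounds plus 3 SD, cut at about 21% in these data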
HSF1 inh – HSF1 inhibitors in luciferase reporter cells, primary screen, cell-based, NIH3T3, luminescence. NIH3T3-HGL HSE-luciferase, MG132-induced, luminescence 8 h; stronger effect = lower value. activity change, negative = inhibition, % at 7.5 µM (by protocol). actives 0.77% (n = 300,000). AID 2098, 2009;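 active means more than half of replicate wells show activity change below -50%, luminescence cut by over half; inconclusive means some wells, but at most half, below -50%; inactive means no replicate well below -50%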;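 further: luciferase reports HSF-1 transcriptional activity via heat shock element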
NOD2-RIPK2 inh – NOD2-RIPK2 binding disruptors in cells, primary screen, fluorescence, CHO cells, BLA complementation; inhibition, % at 4.98 µM; actives 0.38% (n = 360,000); Receptor-interacting serine/threonine-protein kinase 2 (Homo sapiens), O43353; CCF4 ratio; in the data active means inhibition above about 21%
Target sequence (O43353 whole entry, looked up): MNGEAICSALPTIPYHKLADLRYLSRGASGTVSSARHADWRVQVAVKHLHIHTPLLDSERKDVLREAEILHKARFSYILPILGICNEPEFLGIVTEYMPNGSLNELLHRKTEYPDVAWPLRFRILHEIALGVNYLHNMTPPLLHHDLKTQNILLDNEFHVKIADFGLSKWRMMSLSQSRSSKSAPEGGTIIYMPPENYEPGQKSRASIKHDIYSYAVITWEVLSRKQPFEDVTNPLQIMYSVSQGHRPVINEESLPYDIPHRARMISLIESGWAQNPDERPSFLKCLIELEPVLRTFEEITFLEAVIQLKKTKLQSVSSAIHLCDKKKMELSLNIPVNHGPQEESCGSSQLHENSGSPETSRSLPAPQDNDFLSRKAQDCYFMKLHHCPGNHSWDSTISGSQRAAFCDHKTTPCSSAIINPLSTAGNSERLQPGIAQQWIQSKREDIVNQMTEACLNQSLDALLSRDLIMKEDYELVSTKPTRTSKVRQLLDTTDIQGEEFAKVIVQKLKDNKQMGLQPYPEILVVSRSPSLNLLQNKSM
Of the large screens only hits and unclear results are named; the others gave an inactive call.

Cn1cccc1C(=O)OCc1csc(-c2ccccc2)n1	HSF-1 act 63
CCOCc1c(C(=O)OCC(=O)Nc2ccccc2C(N)=O)oc2ccccc12	none (no result: HSF-1 act, TLR4-MyD88 BLA, HSF1 inh)
O=Cc1ccc(OCc2cccc(C(F)(F)F)c2)cc1O	none
O=C1C(Nc2ccc(O)cc2)=C/C(=N/S(=O)(=O)c2cccs2)c2ccccc21	HSF1 inh -93
CC(C)CN1CCN(CCCOC(=O)Nc2cccc3ccccc23)CC1C (stereo not drawn)	none (no result: HSF-1 act, TLR4-MyD88 BLA, HSF1 inh)
COC(=O)c1nn(-c2ccc3c(c2)CCN3C(C)=O)cc1O	HSF1 inh -58.4
CCOc1ccc(C(C)=O)cc1COC(=O)c1ccc2c(c1)NC(=O)CS2	none (no result: HSF-1 act, TLR4-MyD88 BLA, HSF1 inh)
CCC(C)c1ccccc1NC(=O)c1cc2cccc([N+](=O)[O-])c2[nH]1 (stereo not drawn)	none (no result: TLR4-MyD88 BLA, TLR9-MyD88 block)
Cc1ccc(NC(=O)c2ccccc2N(C)S(=O)(=O)c2ccccc2)c(C)c1	HSF-1 act 65
O=C(c1ccc2nccnc2c1)N1CCCC(Nc2ccc(F)c(F)c2)C1 (stereo not drawn)	HSF-1 act 59.3 (no result: TLR4-MyD88 BLA)
Cc1cc(Nc2ccc(Cl)cc2)nc(-c2ccccc2O)n1	none (no result: TLR4-MyD88 BLA)
N#C/C(=C\C=C\c1ccccc1[N+](=O)[O-])C(=O)NCc1ccccc1	HSF-1 act 94 (no result: TLR4-MyD88 BLA)
COc1ccc(C(=O)[C@@H]2CC[C@](C)(C(=O)O)C2(C)C)cc1	none (no result: TLR4-MyD88 BLA)
O=C(CCc1ccccc1)Nc1cccc([N+](=O)[O-])c1	HSF1 inh -76.3
COc1ccccc1CCC(=O)OCC(=O)Nc1cccc(S(=O)(=O)N2CCCCC2)c1	none (no result: TLR4-MyD88 BLA)
CCc1ccc(S(=O)(=O)/N=C2\C=C(Nc3ccc(O)cc3)C(=O)c3ccccc32)cc1	HSF1 inh -95 (no result: TLR4-MyD88 BLA)
COc1ccc(NC(=O)Cn2c(=O)oc3cc(S(=O)(=O)N4CCCC4)ccc32)c(OC)c1	none (no result: TLR4-MyD88 BLA)
COc1cccc2sc(N(CCCN(C)C)C(=O)c3ccc(S(=O)(=O)N4CCc5ccccc5C4)cc3)nc12	none (no result: TLR4-MyD88 BLA)
Cc1ccc(C(=O)OCC(=O)c2ccc(Cl)s2)s1	HSF-1 act 60
O=C(CSc1cc(Cl)ccc1Cl)Nc1ccc(N2CCOCC2)cc1	none (no result: HSF-1 act, TLR4-MyD88 BLA, HSF1 inh)
Cc1cc(/C=C2/C(=O)N(C)C(=S)N2C)ccc1N1CCCC1	HSF-1 act 74
CC(=O)N1CSCC1C(=O)NNS(=O)(=O)c1cccc(C(F)(F)F)c1 (stereo not drawn)	HSF-1 act 75 (no result: TLR4-MyD88 BLA)
N#C/C(=C\c1ccccc1C(F)(F)F)C(=O)Nc1ccccc1	none
COC(=O)C1CCN(C(=O)c2sc3nc(-c4ccccc4)cn3c2C)CC1	HSF1 inh -72
COc1ccc(/C=C/C(=O)NC(=S)NCc2ccccc2)cc1OC	HSF-1 act 67.5 (no result: TLR4-MyD88 BLA)
Cc1ccc(-c2[nH]c3ccccc3c2C(C[N+](=O)[O-])c2ccco2)cc1 (stereo not drawn)	HSF-1 act 70
Cc1cc(NC(=O)Cn2cnc3sc(C)c(-c4ccccc4)c3c2=O)no1	HSF-1 act 185
N#CC1C(=O)NC(=O)CC12CCCCC2 (stereo not drawn)	none (no result: HSF-1 act, TLR4-MyD88 BLA, HSF1 inh)
O=C(NCc1ccccc1)C(c1ccc(F)cc1)N1CCN(c2ccccc2F)CC1 (stereo not drawn)	none (no result: HSF-1 act, TLR4-MyD88 BLA, TLR9-MyD88 block, HSF1 inh)
c1ccc(Cn2ccc(-c3cnc(-c4ccccc4)s3)n2)cc1	HSF-1 act 74
CCOc1cc(/C=C2\SC(=Nc3ccc(CC)cc3)NC2=O)ccc1OCC(=O)O	none (no result: TLR4-MyD88 BLA)
c1ccc(CN2CCOCC2)cc1	none
O=C(COc1ccc(S(=O)(=O)NCc2ccccc2)cc1)NCc1cccnc1	none (no result: TLR4-MyD88 BLA)
N#Cc1ccc(OCC(=O)OCC(=O)N2CCc3ccccc32)cc1	none (no result: HSF-1 act, TLR4-MyD88 BLA, HSF1 inh)
COc1nc(-c2ccccc2)ccc1-c1noc(COc2ccccc2)n1	HSF1 inh -68.3
FC(F)(F)c1ccc(/C=N/N2CCN(Cc3cccc4ccccc34)CC2)cc1	none
COc1cccc(-c2nc(-c3ccccn3)no2)c1	none (no result: TLR9-MyD88 block, NOD2-RIPK2 inh)
Cc1ccc2nc(-c3ccc(SCC(=O)N4CCc5ccccc54)nc3)[nH]c2c1	HSF-1 act 102.4
